# Measured values: the supplement of paper PMC9794691
# What was measured:
# H1975 [1] = assay: area under confluence curve of osimertinib + compound combination regimen (DTP regrowth); compare to osimertinib-only DTP control AUC of the same experiment (AUC (confluence x time, arbitrary))
# Method in brief: (§1)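 Two schedules were compared in EGFR-mutant NSCLC lines. In one, the EGFR inhibitor and a fixed-dose test compound were given together up to the persister stage (10–21 days), followed by drug-free medium. In the other, the inhibitor alone came first and the test compound second. Prism calculated the area under the IncuCyte confluence–time curve, taking the median of triplicates where these were available.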
# HCC2279 [2] = assay: as above
# Method in brief: as §1
# HCC2935 [3] = assay: as above
# Method in brief: as §1
# HCC4006 [4] = assay: as above
# Method in brief: as §1
# HCC827 [5] = assay: as above
# Method in brief: as §1
# II-18 [6] = assay: as above
# Method in brief: as §1
# H1975 [7] = assay: area under confluence curve of compound monotherapy; compare to DMSO control AUC of the same experiment (AUC (confluence x time, arbitrary)); conditions: 10 nM; DMSO control AUC in same experiment: 20657
# Method in brief: (§2)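 Adenocarcinoma lines were grown in RPMI 1640 with 10% FBS at 37 °C and 5% CO2, seeded at 20,000–30,000 cells/well in 48-well plates, and treated the next day with test compound alone at one dose: 1 uM or the highest dose giving <50% parental inhibition. Every 3–4 days the wells were washed with PBS and the drug was refreshed, and medium was drug-free from the DTP stage (10–21 days). IncuCyte tracked confluence until wells given only an EGFR inhibitor regrew. Area under the confluence curve was calculated in Prism, taking the median of triplicates where run, and set beside the vehicle value from the same experiment.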
# HCC2279 [8] = assay: as above; conditions: 10 nM; DMSO control AUC in same experiment: 29252
# Method in brief: as §2
# HCC2935 [9] = assay: as above; conditions: 10 nM; DMSO control AUC in same experiment: 13875
# Method in brief: as §2
# HCC4006 [10] = assay: as above; conditions: 10 nM; DMSO control AUC in same experiment: 16638
# Method in brief: as §2
# HCC827 [11] = assay: as above; conditions: 10 nM; DMSO control AUC in same experiment: 27404
# Method in brief: as §2
# II-18 [12] = assay: as above; conditions: 10 nM; DMSO control AUC in same experiment: 7080
# Method in brief: as §2
# [13] = test compound dose 1000 nM, dosing schedule: sequential, osimertinib-only DTP control AUC in same experiment: 15943, DMSO control AUC in same experiment: 20657
# [14] = test compound dose 1000 nM, dosing schedule: upfront, osimertinib-only DTP control AUC in same experiment: 27804, DMSO control AUC in same experiment: 20657
# [15] = test compound dose 1000 nM, dosing schedule: sequential, osimertinib-only DTP control AUC in same experiment: 6271, DMSO control AUC in same experiment: 13875
# [16] = test compound dose 1000 nM, dosing schedule: upfront, osimertinib-only DTP control AUC in same experiment: 10360, DMSO control AUC in same experiment: 13875
# [17] = test compound dose 1000 nM, dosing schedule: sequential, osimertinib-only DTP control AUC in same experiment: 19238, DMSO control AUC in same experiment: 16638
# [18] = test compound dose 1000 nM, dosing schedule: upfront, osimertinib-only DTP control AUC in same experiment: 21234, DMSO control AUC in same experiment: 16638
# [19] = test compound dose 1000 nM, dosing schedule: sequential, osimertinib-only DTP control AUC in same experiment: 8266, DMSO control AUC in same experiment: 27404
# [20] = test compound dose 1000 nM, dosing schedule: upfront, osimertinib-only DTP control AUC in same experiment: 13929, DMSO control AUC in same experiment: 27404
# [21] = test compound dose 1000 nM, dosing schedule: sequential, osimertinib-only DTP control AUC in same experiment: 21014, DMSO control AUC in same experiment: 18482
# [22] = test compound dose 1000 nM, dosing schedule: upfront, osimertinib-only DTP control AUC in same experiment: 27084, DMSO control AUC in same experiment: 18482
compound,measurement,setting,value
CCn1nc(C2CCN(C(=O)CCO)CC2)nc1-c1cnc(N)c(-c2nnc(C(C)(C)C)o2)n1 + C=CC(=O)Nc1cc(Nc2nccc(-c3cn(C)c4ccccc34)n2)c(OC)cc1N(C)CCN(C)C [osimertinib],area under confluence curve,H1975 [1]; [13],6780
same,area under confluence curve,H1975 [1]; [14],13600
same,area under confluence curve,"HCC2279 [2]; test compound dose 1000 nM, dosing schedule: sequential, osimertinib-only DTP control AUC in same experiment: 11520, DMSO control AUC in same experiment: 9426",11600
same,area under confluence curve,"HCC2279 [2]; test compound dose 1000 nM, dosing schedule: upfront, osimertinib-only DTP control AUC in same experiment: 21942, DMSO control AUC in same experiment: 9426",16800
same,area under confluence curve,HCC2935 [3]; [15],6130
same,area under confluence curve,HCC2935 [3]; [16],4470
same,area under confluence curve,HCC4006 [4]; [17],16700
same,area under confluence curve,HCC4006 [4]; [18],5320
same,area under confluence curve,HCC827 [5]; [19],7050
same,area under confluence curve,HCC827 [5]; [20],11000
same,area under confluence curve,II-18 [6]; [21],11100
same,area under confluence curve,II-18 [6]; [22],4500
Cn1cc(CNCC2CCN(c3ncc(C(=O)NO)cn3)CC2)c2ccccc21 [Quisinostat],area under confluence curve,H1975 [7],8960
same,area under confluence curve,HCC2279 [8],18800
same,area under confluence curve,HCC2935 [9],8250
same,area under confluence curve,HCC4006 [10],11600
same,area under confluence curve,HCC827 [11],25100
same,area under confluence curve,II-18 [12],3280
CN(C)CCCOc1ccc(-c2ccc3ncc4c(c3c2)n(C2CCOCC2)c(=O)n4C)cn1 + C=CC(=O)Nc1cc(Nc2nccc(-c3cn(C)c4ccccc34)n2)c(OC)cc1N(C)CCN(C)C [osimertinib],area under confluence curve,"H1975 [1]; test compound dose 300 nM, dosing schedule: sequential, osimertinib-only DTP control AUC in same experiment: 19301, DMSO control AUC in same experiment: 26223",3330
same,area under confluence curve,"H1975 [1]; test compound dose 300 nM, dosing schedule: upfront, osimertinib-only DTP control AUC in same experiment: 23997, DMSO control AUC in same experiment: 26223",18100
same,area under confluence curve,"HCC2279 [2]; test compound dose 300 nM, dosing schedule: sequential, osimertinib-only DTP control AUC in same experiment: 26096, DMSO control AUC in same experiment: 14404",24700
same,area under confluence curve,"HCC2279 [2]; test compound dose 300 nM, dosing schedule: upfront, osimertinib-only DTP control AUC in same experiment: 33120, DMSO control AUC in same experiment: 14404",33900
same,area under confluence curve,"HCC2935 [3]; test compound dose 300 nM, dosing schedule: sequential, osimertinib-only DTP control AUC in same experiment: 22314, DMSO control AUC in same experiment: 19215",22300
same,area under confluence curve,"HCC2935 [3]; test compound dose 300 nM, dosing schedule: upfront, osimertinib-only DTP control AUC in same experiment: 29846, DMSO control AUC in same experiment: 19215",30600
same,area under confluence curve,"HCC4006 [4]; test compound dose 300 nM, dosing schedule: sequential, osimertinib-only DTP control AUC in same experiment: 12791, DMSO control AUC in same experiment: 18415",12000
same,area under confluence curve,"HCC4006 [4]; test compound dose 300 nM, dosing schedule: upfront, osimertinib-only DTP control AUC in same experiment: 17269, DMSO control AUC in same experiment: 18415",16000
same,area under confluence curve,"HCC827 [5]; test compound dose 300 nM, dosing schedule: sequential, osimertinib-only DTP control AUC in same experiment: 15330, DMSO control AUC in same experiment: 21320",12300
same,area under confluence curve,"HCC827 [5]; test compound dose 300 nM, dosing schedule: upfront, osimertinib-only DTP control AUC in same experiment: 20798, DMSO control AUC in same experiment: 21320",17400
same,area under confluence curve,"II-18 [6]; test compound dose 300 nM, dosing schedule: sequential, osimertinib-only DTP control AUC in same experiment: 8624, DMSO control AUC in same experiment: 11834",9720
same,area under confluence curve,"II-18 [6]; test compound dose 300 nM, dosing schedule: upfront, osimertinib-only DTP control AUC in same experiment: 10856, DMSO control AUC in same experiment: 11834",10600
C[C@@H](Nc1cc(F)cc(F)c1)c1cc(C(=O)N(C)C)cc2c(=O)cc(N3CCOCC3)oc12 + C=CC(=O)Nc1cc(Nc2nccc(-c3cn(C)c4ccccc34)n2)c(OC)cc1N(C)CCN(C)C [osimertinib],area under confluence curve,H1975 [1]; [13],8220
same,area under confluence curve,H1975 [1]; [14],13700
same,area under confluence curve,"HCC2279 [2]; test compound dose 1000 nM, dosing schedule: sequential, osimertinib-only DTP control AUC in same experiment: 21824, DMSO control AUC in same experiment: 29252",8080
same,area under confluence curve,"HCC2279 [2]; test compound dose 1000 nM, dosing schedule: upfront, osimertinib-only DTP control AUC in same experiment: 43517, DMSO control AUC in same experiment: 29252",21600
same,area under confluence curve,HCC2935 [3]; [15],5860
same,area under confluence curve,HCC2935 [3]; [16],5800
same,area under confluence curve,HCC4006 [4]; [17],10300
same,area under confluence curve,HCC4006 [4]; [18],5440
same,area under confluence curve,HCC827 [5]; [19],3540
same,area under confluence curve,HCC827 [5]; [20],3910
same,area under confluence curve,II-18 [6]; [21],12100
same,area under confluence curve,II-18 [6]; [22],10200
